Measured values from ChEMBL document CHEMBL4513216, “Probing the Open Global Health Chemical Diversity Library for Multistage-Active Starting Points for Next-Generation Antimalarials” (ACS Infect Dis, 2020).
The whole screen tested about 65,000 compounds, of which about 2,100 (3.2%) showed an effect of 50% or more. The median lay at about -52%. The sample as a whole holds a higher share of strong results than the screen did.

tested on: Plasmodium falciparum; assay: Screen against P. falciparum Asexual Blood Stage (ABS), at 5uM; type: functional, Dd2; conditions: tested at 5 uM

Row | Compound | INHIBITION
1 | Cc1nn(C)c2cnn(Cc3ccc(C(=O)NC4CC4)cc3)c12 | -60.4%
2 | CC(C)NC(=O)N1CC[C@@H](N(C)C)[C@@H]1Cc1ccccc1 | 16.7%
3 | COc1ccc(C)cc1CN(Cc1ncc(C)o1)C1CCN(C)C1 (stereo not given) | 38.7%
4 | COc1ccccc1N1CCC(CNCc2cccc(O)c2)C1 (stereo not given) | 56.8%
5 | c1cc(C2CCN(c3ncnc4c3CCNCC4)CC2)ccn1 | 27.2%
6 | CN(Cc1ccoc1)C(=O)C1(Oc2ccc(Cl)cc2)CCNCC1 | 66.9%
7 | CC(=O)c1c(C)nn(CC(=O)Nc2ccc(Br)cc2)c1C | 66.7%
8 | Cc1nc(CN2CCCC(CCc3ccccc3C)C2)c[nH]1 (stereo not given) | 14.6%
9 | CC1CN(Cc2nc(Cc3ccccc3F)no2)CCN1C (stereo not given) | -114%
10 | CCS(=O)(=O)N1CCC(NC(=O)c2cc3ccccc3cc2O)CC1 | 6.29%
11 | Cn1nccc1C(=O)Nc1cc(C(F)(F)F)c[nH]c1=O | 56.5%
12 | CCOc1nnc(CN(CC)CC(=O)Nc2c(F)cccc2F)s1 | -13.5%
13 | COCCN1CCC(CNC(=O)C2(c3ccccc3)CCC2)C1 (stereo not given) | -0.505%
14 | Cc1noc(Cl)c1CCC(=O)N1CCN(c2ncccn2)CC1 | -34.8%
15 | O=C(Nc1nccs1)NC1CCN(Cc2ccccc2)C1 (stereo not given) | -9.31%
16 | CC(NC(=O)Cn1cc(-c2ccccc2)cn1)C1CC1 (stereo not given) | -158%
17 | Cc1ccccc1N1CC2(CCN(c3nncs3)C2)CC1=O (stereo not given) | -152%
18 | Cn1ccnc1C(=O)N1CCC2(CCN2c2ncccn2)C1 (stereo not given) | -49.3%
19 | Cc1ccc(NC2CCN(C(=O)COCC3CC3)CC2)nn1 | -61.2%
20 | Cc1nc(CN(C)CC2CCCN2c2cccnn2)oc1C (stereo not given) | -18.6%
21 | COc1ccccc1CN1CC(OC)CN(C(=O)OCC(C)C)CC1=O (stereo not given) | -40.4%
22 | Cn1cc(CCC(=O)N2C[C@@H]3CC[C@H]2CN(Cc2ccccc2)C3)cn1 | 14.3%

Row | Compound | INHIBITION
23 | CC(C)c1cc(CN(C)C(=O)C(C)N2CCc3ccccc3C2)no1 (stereo not given) | -28.5%
24 | COc1ccc2[nH]nc(CN3CCC(C(=O)N4CCCCC4)CC3)c2c1 | 13.7%
25 | COCCOCC1(CNCc2ccc(OC)cc2)C[C@@H](O)[C@@H](O)C1 (stereo not given in full) | -77.3%
26 | Cc1ccc(S(=O)(=O)NCC2(O)CCOc3ccccc32)s1 (stereo not given) | -36.2%
27 | Cc1noc(C)c1CN1CCC(c2nc3cc(Cl)ccc3o2)CC1 | 58.5%
28 | CNC(=O)c1cccc(CNC(C)c2ccc(F)cc2N(C)C)c1 (stereo not given) | -107%
29 | CSCC(C)N(C)C(=O)c1nn(-c2ccc(F)cc2C)cc1O (stereo not given) | -118%
30 | CC(C)Nc1ncnc2c1CCN(C(=O)N1CCOCC1)CC2 | -114%
31 | Cc1nc(N2CCCC2)nc2c1CN(C(=O)N1CCOCC1)CC2 | -70.2%
32 | COc1cccc(CN2C[C@@H]3COC[C@]3(COCc3ccncc3)C2)c1 | 33.5%
33 | CC(C)CO[C@H]1CN(S(=O)(=O)c2cn(C)cn2)[C@@H]2CCCO[C@H]12 | -26.7%
34 | Cc1cccc(CN2C[C@@H]3OCCN(c4ccnc(N(C)C)n4)[C@@H]3C2)c1 | 52.5%
35 | Cc1[nH]c2ccccc2c1-c1ccnc(N[C@@H](CO)C(C)C)n1 | -9.36%
36 | Cc1ccccc1C(C(=O)NCCSC(F)(F)F)N(C)C (stereo not given) | 46.1%
37 | CCN(CC)CCNC(=O)c1cc(C(C)C)nc(N2CCCC2)n1 | -32.6%
38 | Cc1oc(-c2cccc(F)c2F)nc1CN(C)CCO | -82.7%
39 | COc1ccc(COCC(O)CNC(=O)c2ccncc2)cc1 (stereo not given) | -119%
40 | Cc1ccc2c(c1)CCC2NCc1c(C)nn(C)c1N1CCOCC1 (stereo not given) | 64.2%
41 | CC1(C)CN=C(N2CCN(CCCN3CCOCC3)CC2)S1 | -67.2%
42 | NC(=O)c1cn2cc(-c3ccccc3Cl)n(CC3CC3)c(=O)c2n1 | -27.5%
43 | COc1ccc2[nH]cc(-c3ccnc(NC4CCCC4)n3)c2c1 | 58.8%
44 | Oc1cc(CCC2CCCCN2)cc(-c2ccncc2)c1 (stereo not given) | 67.5%

Row | Compound | INHIBITION
45 | Fc1cccc(Cl)c1Cn1ncnc1CSCCN1CCCC1 | 61.7%
46 | CCn1c(CN2CCN(CCO)CC2)nc2c(F)cccc21 | 10.6%
47 | Cc1nc(COC[C@@H]2CCC[C@@]23CN(C)CCO3)cs1 | 15.6%
48 | CN(C)C(=O)c1cnn2c1OCCC2 | -117%
49 | Cc1nc(C(=O)N2CCOCC2)cc(N2CCC(C(N)=O)CC2)n1 | -45.2%
50 | COc1ccccc1CN1C[C@@H]2COC[C@]2(COCc2ccncc2)C1 | 55.3%
51 | NC(=O)N1CCC2(CC1)CN(c1ccsc1)C(=O)CO2 | -60.1%
52 | CNC(=O)c1cccc(CNC(C)c2cc(C)ccc2OC(F)F)c1 (stereo not given) | 60.1%
53 | Cn1cccc1CN1CCC2(CC1)CN(c1ncccn1)CCO2 | -28.5%
54 | Cc1csc(CNC(=O)NCC(O)c2ccc(F)cc2)n1 (stereo not given) | -12.9%
55 | CC(C)c1noc(CN2CCN(C(=O)c3cccnc3O)CC2)n1 | -63.3%
56 | CCOCC(=O)N1C[C@@H]2COC[C@]2(c2nc(C)no2)C1 | -63.5%
57 | CO[C@@H]1CCN(Cc2nccs2)C[C@@H]1Cc1ccccc1 | -9.75%
58 | O=C(c1ccc2[nH]ccc2c1)N1Cc2nc(CN3CCCCC3)oc2C1 | -72.8%
59 | CCN(CC)c1ccc(NS(=O)(=O)c2cncc(F)c2)cn1 | -19.4%
60 | Cc1cnccc1-c1cnn(CCNC(=O)c2ccccn2)c1C1CC1 | 40.2%
61 | CCCn1nc2c(cc1=O)CN(Cc1nc(CCOC)no1)CC2 | 62.4%
62 | COc1cccc(CN2CCC3(CC2)CCN(c2ncc(C)cn2)C3)c1 | -73.3%
63 | Cc1nc(NC(C)C)nc2c1CN(Cc1nccn1C)CC2 | -27.4%
64 | CN1CCN(Cc2ccccc2CNC(=O)c2cc(Cl)ccc2F)CC1 | 66.5%
65 | N[C@H]1CCCN(S(=O)(=O)c2ccc(C(=O)NCC(F)F)cc2)C1 | -117%
66 | CC(C)c1noc(CCC(=O)N2CCSCC2)n1 | -159%

Row | Compound | INHIBITION
67 | Cc1nc(C)n(CC2CCCN2CC(=O)Nc2ccncc2)n1 (stereo not given) | -153%
68 | O=C(N1CCSCC1)C1(O)Cc2ccccc2C1 | -41.2%
69 | O=C1CNc2ncnc(Nc3cnn(Cc4ccc(F)cc4)c3)c2N1 | -134%
70 | CO[C@H]1CN(C(=O)c2ccc3oc(C)cc3c2)C[C@@]12CCCO2 | -39.5%
71 | Cc1cc2c(cc1C)C(NC1CC1)CCCO2 (stereo not given) | -3.02%
72 | COc1ccc(CNCCc2cc(F)cc3c2OCOC3)cc1O | 37%
73 | O=C(CCN1C(=O)CCC1=O)Nc1ccc(OCC(F)(F)F)nc1 | -54.8%
74 | COc1ccc(NC2(C(=O)N3CCn4cncc4C3)CCCC2)cc1 | -27.6%
75 | Cc1ccc(-c2noc(CN3CCn4c(nnc4C4CC4)C3)n2)cc1 | -44.9%
76 | O=C(CCCNCc1ccc(Cl)c2cccnc12)NC1CC1 | 11.3%
77 | COCc1cccc(CNC(=O)CN2CCCC2c2noc(C)n2)c1 (stereo not given) | -27.1%
78 | Clc1cc(NCc2nccs2)nc2[nH]ccc12 | -72%
79 | CSC(C)(C)CNC(=O)NC1CCN(CC=C(C)C)CC1 | -10.7%
80 | CN(C)CCn1ccnc1C1CCN(c2cc(N)nc(N)n2)CC1 | -90.3%
81 | CC(=O)N1CCO[C@@H]2CN(S(=O)(=O)c3ccc(F)cc3)CC[C@@H]2C1 | -83.8%
82 | c1nc(NCc2cc3n(n2)CCN(C2CCCCC2)C3)c2nc[nH]c2n1 | -10.3%
83 | Cn1cc(C2CCCN2CCC(=O)N2CCc3sccc3C2)cn1 (stereo not given) | -37.7%
84 | N#CC1(C(=O)N2CCOC(c3ccc(Cl)cc3)C2)CCCC1 (stereo not given) | -11.4%
85 | COc1cccnc1-c1ccc(F)c2c1OC(CN)C2 (stereo not given) | 59.3%
86 | CC(C)Nc1nc(-c2ccccc2)nc2c1CCN(C(=O)C1CC1)CC2 | 27.8%
87 | Cc1cccc(N2CCC3(CCN(Cc4ccccn4)CC3)CC2)n1 | 63.8%
88 | CC(C1CCN(Cc2ccccc2OC(F)F)CC1)N1CCOCC1 (stereo not given) | 9.39%

Row | Compound | INHIBITION
89 | Cc1cnn(CCNCc2c(C)nn(Cc3ccccc3)c2C)c1 | 34.2%
90 | Cc1cc(Nc2ccc(F)cn2)cc(C2CCN(Cc3ncc[nH]3)C2)n1 (stereo not given) | -49.2%
91 | Cc1ccc(CN2CCN(C3CSCCSC3)CC2CCO)o1 (stereo not given) | -73.5%
92 | CCC(CN1CCCC1)n1cncc1-c1cnn(-c2ccccc2)c1 (stereo not given) | 56.2%
93 | CC(C(=O)N1CCc2sccc2C1)N1CCC(N2CCCC2)CC1 (stereo not given) | 53%
94 | O[C@@H]1CN(c2noc(C3CC3)n2)CC[C@H]1c1ccc2ccccc2c1 | -24.7%
95 | O=C(NCC1CC1)Nc1ccc(OCC(F)(F)F)nc1 | 52.7%
96 | Fc1cccc(CN2C[C@@H]3COC[C@]3(COCc3ccncc3)C2)c1 | -28.5%
97 | c1ccc(-c2nc(CN3CCCCC3Cn3cncn3)co2)cc1 (stereo not given) | -87.1%
98 | O=C(CN1CCCC1Cn1cncn1)Nc1ccc(Cl)cn1 (stereo not given) | -112%
99 | CC(C)c1ccc(-n2nnc(C(=O)O)c2-c2ccccn2)cc1 | -101%
100 | Cc1cc(-c2nccs2)nc(C2CCN(Cc3ccc(F)cc3)CC2)n1 | 62.9%
101 | CC(C)CS(=O)(=O)N1CCC2(CN(c3cccc(F)c3)C(=O)CN2C)C1 (stereo not given) | -101%
102 | O=C(CCN1CCCC1c1cccs1)N1CCc2sccc2C1 (stereo not given) | 50.8%
103 | CC(C)C1CN(C(=O)c2cn3cc(Cl)cnc3n2)CCCN1CC1CC1 (stereo not given) | -26.8%
104 | OCC1(O)CCCN(Cc2ccccc2OCCc2ccccc2)CC1 (stereo not given) | 65.1%
105 | c1ccc(-n2nnnc2CNCC2CCCN2c2cccnn2)cc1 (stereo not given) | -59.9%
106 | CCOc1ccc(N2CCCN=C2NC(=O)c2cccc(C)c2)cc1 | -77.5%
107 | CCN1CCCC(O)(CN(C)Cc2ccc(C)o2)C1 (stereo not given) | 20.1%
108 | CCN(Cc1nc(COC)no1)C(=O)CCn1c(C)cc2ccccc21 | 10%
109 | O=C(NCCN1CCCCC1)c1ccn(-c2ccc(F)cc2)n1 | 46.1%
110 | c1ccc(OCCNC2=NCCCN2)cc1 | 16.3%
